This passage reports outcome and AC50 results from PubChem BioAssay (EPA / NIEHS).

Read-out in assay [1]: Interleukin-6 (IL6), IL6 (gene 3569)
Nature of the assay: BSK_CASM3C_IL6: BioMAP Diversity Plus: CASM3C Assay for Interleukin-6 (IL6) Biomarker Activity for (AID 2283040). The settings on record: primary human coronary artery smooth muscle cells; actives raise or lower the signal.

Read-out in assay [2]: Tissue plasminogen activator (tPA), PLAT (gene 5327)
The assay is described as follows: BSK_BE3C_tPA: BioMAP Diversity Plus: BE3C Assay for Tissue plasminogen activator (tPA) Biomarker Activity (AID 2283041).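 For outcome: tPA level quantified by ELISA one day after compound addition.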 To be noted: primary human bronchial epithelial cells; actives raise or lower the signal. An outline of the steps:
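Primary human bronchial epithelial cells in the BE3C system, exposed to compound for 24 h. tPA was quantified by ELISA; DMSO served as baseline, with gain or loss of signal fitted. Cytotoxicity checked in parallel cultures by SRB total-protein staining.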

Read-out in assay [3]: Interleukin-8 (IL8), CXCL8 (gene 3576)
Nature of the assay: BSK_CASM3C_IL8: BioMAP Diversity Plus: CASM3C Assay for Interleukin-8 (IL8) Biomarker Activity (AID 2283042).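 Note: IL-8 protein level quantified by ELISA.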 To be noted: primary human coronary artery smooth muscle cells; actives raise or lower the signal.

Read-out in assay [4]: Human Leukocyte Antigen - DR isotype (HLADR), HLA-DRA (gene 3122)
The assay is described as follows: BSK_CASM3C_HLADR: BioMAP Diversity Plus: CASM3C Assay for Human Leukocyte Antigen - DR isotype (HLADR) Biomarker Activity (AID 2283043).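 Note: cell-surface HLA-DR protein level quantified by ELISA.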 The settings on record: primary human coronary artery smooth muscle cells; actives raise or lower the signal.

Read-out in assay [5]: Macrophage colony-stimulating factor (MCSF), CSF1 (gene 1435)
The assay is described as follows: BSK_CASM3C_MCSF: BioMAP Diversity Plus: CASM3C Assay for Macrophage colony-stimulating factor (MCSF) Biomarker Activity (AID 2283044).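 Note: M-CSF protein amount quantified by ELISA after 24 h exposure.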 To be noted: primary human coronary artery smooth muscle cells; actives raise or lower the signal.

Read-out in assay [6]: Low-density lipoprotein receptor (LDLR), LDLR (gene 3949)
The assay is described as follows: BSK_CASM3C_LDLR: BioMAP Diversity Plus: CASM3C Assay for Low-density lipoprotein receptor (LDLR) Biomarker Activity (AID 2283045).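 Note: LDLR protein level on the cell surface quantified by ELISA.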 To be noted: primary human coronary artery smooth muscle cells; actives raise or lower the signal.

Read-out in assay [7]: Monocyte Chemoattractant Protein-1 (MCP1), CCL2 (gene 6347)
The assay is described as follows: BSK_CASM3C_MCP1: BioMAP Diversity Plus: CASM3C Assay for Monocyte Chemoattractant Protein-1 (MCP1) Biomarker Activity (AID 2283046).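 Note: MCP-1 level quantified by ELISA 24 h after dosing.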 To be noted: primary human coronary artery smooth muscle cells; actives raise or lower the signal.

The nature of assay [8]: BSK_CASM3C_Proliferation: Cell Proliferation Assessment in the BioMAP Diversity Plus: CASM3C Assay (AID 2283047).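 Note: sulforhodamine B total protein stain as relative cell number at 560 nm; sub-confluent cells exposed 48 h before staining; fitted both ways against DMSO so gain or loss of cell number.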 The settings on record: primary human coronary artery smooth muscle cells.
Read-out in assay [9]: Monokine induced gamma interferon (MIG), CXCL9 (gene 4283)
The assay is described as follows: BSK_CASM3C_MIG: BioMAP Diversity Plus: CASM3C Assay for Monokine induced gamma interferon (MIG) Biomarker Activity (AID 2283048).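 Note: MIG protein level measured by ELISA.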 To be noted: primary human coronary artery smooth muscle cells; actives raise or lower the signal.

Read-out in assay [10]: serum amyloid A (SAA), SAA1 (gene 6288)
Nature of the assay: BSK_CASM3C_SAA: BioMAP Diversity Plus: CASM3C Assay for serum amyloid A (SAA) Biomarker Activity (AID 2283049).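 Note: SAA protein level quantified by ELISA.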 The settings on record: primary human coronary artery smooth muscle cells; actives raise or lower the signal.

Assay [11] can be described thus: BSK_CASM3C_SRB: Viability Assessment in the BioMAP Diversity Plus: CASM3C Assay (AID 2283050). To be noted: primary human coronary artery smooth muscle cells.
Read-out in assay [12]: Thrombomodulin, THBD (gene 7056)
Nature of the assay: BSK_CASM3C_Thrombomodulin: BioMAP Diversity Plus: CASM3C Assay for Thrombomodulin Biomarker Activity (AID 2283051).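 Note: thrombomodulin protein level measured by ELISA 24 h after dosing.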 The settings on record: primary human coronary artery smooth muscle cells; actives raise or lower the signal.

Read-out in assay [13]: Tissue Factor, F3 (gene 2152)
Nature of the assay: BSK_CASM3C_TissueFactor: BioMAP Diversity Plus: CASM3C Assay for Tissue Factor Biomarker Activity (AID 2283052).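 Note: cell surface tissue factor protein level read by ELISA.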 The settings on record: primary human coronary artery smooth muscle cells; actives raise or lower the signal.

Read-out in assay [14]: Interferon-gamma inducible Protein 10 (IP10), CXCL10 (gene 3627)
Nature of the assay: BSK_hDFCGF_IP10: BioMAP Diversity Plus: hDFCGF Assay for Interferon-gamma inducible Protein 10 (IP10) Biomarker Activity (AID 2283053). To be noted: primary human foreskin fibroblasts; actives raise or lower the signal. An outline of the steps: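 Primary human foreskin fibroblasts exposed to chemicals for 24 h. IP-10 measured by ELISA; changes fitted bidirectionally against DMSO baseline.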

Read-out in assay [15]: Urokinase-type plasminogen activator receptor (uPAR), PLAUR (gene 5329)
The assay is described as follows: BSK_CASM3C_uPAR: BioMAP Diversity Plus: CASM3C Assay for Urokinase-type plasminogen activator receptor (uPAR) Biomarker Activity (AID 2283054).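 Note: cell-surface uPAR protein level quantified by ELISA.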 To be noted: primary human coronary artery smooth muscle cells; actives raise or lower the signal.

Read-out in assay [16]: Vascular cell adhesion molecule 1 (VCAM1), VCAM1 (gene 7412)
Nature of the assay: BSK_CASM3C_VCAM1: BioMAP Diversity Plus: CASM3C Assay for Vascular cell adhesion molecule 1 (VCAM1) Biomarker Activity (AID 2283055).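 Note: VCAM-1 protein level quantified by ELISA on the cells.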 To be noted: primary human coronary artery smooth muscle cells; actives raise or lower the signal.

Read-out in assay [17]: Collagen III, COL3A1 (gene 1281)
The assay is described as follows: BSK_hDFCGF_CollagenIII: BioMAP Diversity Plus: hDFCGF Assay for Collagen III Biomarker Activity (AID 2283056). To be noted: primary human foreskin fibroblasts; actives raise or lower the signal. An outline of the steps: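 Human foreskin primary fibroblasts were exposed to test chemicals for 24 h, after which collagen III was quantified by ELISA. Activity was fitted bidirectionally against DMSO as negative control and baseline.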

Read-out in assay [18]: Epidermal growth factor receptor (EGFR), EGFR (gene 1956)
Nature of the assay: BSK_hDFCGF_EGFR: BioMAP Diversity Plus: hDFCGF Assay for Epidermal growth factor receptor (EGFR) Biomarker Activity (AID 2283057). The settings on record: primary human foreskin fibroblasts; actives raise or lower the signal. An outline of the steps: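 Primary human foreskin fibroblasts (hDFCGF system), sampled 24 h after dosing; EGFR quantified by ELISA. Bidirectional fit relative to DMSO baseline; SRB total-protein staining in parallel cultures for cytotoxicity.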

Read-out in assay [19]: Interleukin-8 (IL8), CXCL8 (gene 3576)
The assay is described as follows: BSK_hDFCGF_IL8: BioMAP Diversity Plus: hDFCGF Assay for Interleukin-8 (IL8) Biomarker Activity (AID 2283058). The settings on record: primary human foreskin fibroblasts; actives raise or lower the signal. An outline of the steps:
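hDFCGF human dermal fibroblasts; 24 h chemical exposure; IL-8 by ELISA; bidirectional curve fit vs DMSO baseline; gain or loss of signal scored.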

Assay [20] can be described thus: BSK_hDFCGF_Proliferation: Cell Proliferation Assessment in the BioMAP Diversity Plus: hDFCGF Assay (AID 2283059).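 Note: curves fitted for both rise and fall of signal versus DMSO baseline.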 To be noted: primary human foreskin fibroblasts. A digest of the protocol: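 This proliferation readout used SRB total-protein staining of human foreskin fibroblasts […], normalized to DMSO with bidirectional curve fitting.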

By AC50 is commonly meant the midpoint of the concentration-response curve, whichever way the signal moves.

Several values for one entry are separate records, joined by “and”; a condition that tells them apart may be missing. Identical values can stand only once. Some compounds were tested as several samples or in several runs, with calls that do not always agree. Activity calls are given as the source filed them. Rule for the calls: active = hit-call score of the fitted dose curve at least 0.9, where 1 is the maximum; inactive = score below 0.9.

For `OCCN1CN(CCO)CN(CCO)C1`, the outcome in assay [1], in [2], in [3], in assay [4], in assay [7] and in assay [8] was inactive. Also, the outcome in [9], in assay [10], in assay [12], in [13], in [15] and in assay [17] was inactive. Also, the outcome in [18] and in assay [19] was inactive. For the same compound, the AC50 was 5 µM (active) in assay [5]; 0.17 µM (active) in [6]; 20 µM (active) in assay [11]; 20 µM (active) in [14]; 32.8 µM (active) in [16].

As for `O=C1NS(=O)(=O)c2ccccc21`, the result in [1], in assay [2], in [3], in assay [4], in assay [5] and in assay [6] was inactive. Moreover, the result in assay [7], in [8], in assay [9], in [10], in assay [11] and in [12] was inactive. The outcome in assay [13], in assay [14], in assay [15], in [16], in assay [17] and in [18] was inactive. Also, the result in assay [19] and in [20] was inactive. Also, in assay [16], the AC50 was 0.15 µM (active).

In the case of `Oc1c(Cl)cc(Cl)cc1Sc1cc(Cl)cc(Cl)c1O`, the result in assay [1], in [3], in assay [6], in [7], in assay [10] and in [13] was inactive. The result in assay [18] was inactive. The AC50 in assay [2] is 4.32 µM (active) and 3.03 µM (active); in [4], 9.1 µM (active) and 7.2 µM (active); in assay [5], 12.6 µM (active) and 11.8 µM (active); in [8], 15.8 µM (active) and 12.1 µM (active); in assay [9], 20.2 µM (active) and 26.6 µM (active); in [10], 20 µM (active). Moreover, the AC50 in assay [11] is 17.1 µM (active); in assay [12] it was 12.8 µM (active) and 12.6 µM (active); in [14], 1.66 µM (active) and 1.94 µM (active); in [15], 20 µM (active) and 18.3 µM (active); in assay [16], 20 µM (active) and 12.7 µM (active); in assay [17], 1.39 µM (active) and 455 nM (active). The AC50 was 0.236 µM (active) in assay [18]; 4.43 µM (active) and 4.46 µM (active) in assay [19].

Take `CCCCCCCCCCCC`: the outcome in [1], in assay [2], in assay [3], in [4], in assay [5] and in assay [6] was inactive. Further, the result in [7], in assay [8], in [9], in assay [10], in [11] and in assay [12] was inactive. The result in assay [13], in assay [15], in assay [16] and in assay [18] was inactive. Further, the AC50 in [14] is 8.64 µM (active) and 6.71 µM (active); in assay [17] it was 9.2 µM (active) and 5.67 µM (active); in assay [19] it was 12.9 µM (active) and 14.6 µM (active).

Take `CN(Cc1cnc2nc(N)nc(N)c2n1)c1ccc(C(=O)N[C@@H](CCC(=O)O)C(=O)O)cc1`: the result in assay [1], in [2], in [3], in assay [4], in assay [5] and in [6] was inactive. The outcome in [7], in [8], in assay [9], in [10], in [11] and in assay [12] was inactive. The outcome in [13], in assay [14], in assay [15], in [16], in assay [17] and in [18] was inactive. Also, in [19], the result was inactive.
